High-throughput results: PubChem BioAssay, several laboratories
Rows were chosen to be rich in hits. Some 4.3% of all compounds tested hit in one or more screens of this group.
PfHsp40 rescue – compounds rescuing yeast from Plasmodium falciparum HSP40 toxicity; 0.68% of 340,000 active; growth rescue, % at 12.5 µM; S. cerevisiae expressing PfHsp40, growth rescue, ATP luminescence; in the data active = growth rescue above about 28%, passing the limit was not always enough; inconclusive = no clear call, values can overlap the other calls;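 note: yeast W303a lacking pdr1 and pdr3 grown in galactose medium; growth measured after three days at 30 °C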
MazEF act – activators of E. coli MazEF toxin-antitoxin RNase | P0AE70 | FAM/BHQ RNA-DNA oligo cleavage fluorescence, 5 h | activation, % at 20 µM | 0.32% of 350,000 active | AID 504720; in the data active = activation above about 50%
Target sequence (P0AE70 whole entry, looked up): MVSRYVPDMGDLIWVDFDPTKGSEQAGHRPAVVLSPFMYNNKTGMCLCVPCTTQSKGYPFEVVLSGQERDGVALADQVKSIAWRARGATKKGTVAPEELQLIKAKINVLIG
Anthrax LF prot – inhibitors of Bacillus anthracis lethal factor protease; P15917; multiplex microsphere protease cleavage assay, LF; inhibition, % at 10 µM; 0.12% of 360,000 active
BoNT-A LC inh2 – blocks Botulinum neurotoxin A light chain protease; 0.17% of 360,000 active; inhibition, % at 10 µM; AID 588499; multiplex microsphere protease substrate cleavage, flow cytometry
Bead autofluor – compound fluorescence in toxin protease inhibitor counterscreen; fluorescence intensity (test concentration not listed); 3.1% of 360,000 active; compound autofluorescence counterscreen, microsphere flow cytometry; active compounds read high; in the data active = fluorescence intensity above about 16000; inconclusive = no clear call, values can overlap the other calls
BoNT-F LC inh – blocks Botulinum neurotoxin F light chain protease | Multiplex microsphere protease cleavage assay, flow cytometry | inhibition, % at 10 µM | 0.22% of 360,000 active | AID 588497; in the data active = inhibition above about 35%, passing the limit was not always enough; inconclusive = no clear call, values can overlap the other calls
Hits are given with their value; n = inactive; u = inconclusive; x = not tested or not shown. Cut-off read from the data, not from the text of the source, unless noted: active = inhibition above about 30%; inconclusive = no clear call, values can overlap the other calls; inactive = below that.

SMILES	PfHsp40 rescue	MazEF act	Anthrax LF prot	BoNT-A LC inh2	Bead autofluor	BoNT-F LC inh
COc1cccc(-n2c(O)c(C=NCc3ccccn3)c3ccccc3c2=O)c1	n	n	n	n	n	u
CC(NC(=O)C12CC3CC(CC(O)(C3)C1)C2)c1ccc(Cl)cc1Cl (stereo unspecified)	n	n	n	n	n	n
Cn1c(N)c(C(=O)COC(=O)c2ccc(OC(F)F)cc2)c(=O)n(C)c1=O	n	n	n	n	n	n
C=CCNCc1ccc(C(=O)NCCCCCCC)cc1[N+](=O)[O-]	n	n	n	n	n	n
CN(Cc1cccc(F)c1)C(=O)C1CC(=O)N(Cc2ccco2)C1 (stereo unspecified)	x	n	n	n	n	n
CN1CCN(C(=O)C(=O)c2cn(CC(=O)N3CCCCCC3)c3ccccc23)CC1	x	n	35.8	n	n	n
COc1ccc(-c2cc(N)n(S(=O)(=O)c3c(F)c(F)c(F)c(F)c3F)n2)cc1OC	n	n	n	u	16388	n
O=c1oc2cc(OCc3nn[nH]n3)ccc2c2c1CCCC2	n	n	n	n	18827	n
COc1ccc(-c2sc3ccccc3c2C#CCCO)cc1	41	n	n	n	n	n
Cc1nc(C(=O)Nc2cccc(Cl)c2)nn1-c1cc(OC(C)C)c(Cl)cc1Cl	n	n	n	u	23251	n
COc1ccc(CCNC(=O)COc2ccc([N+](=O)[O-])cc2)cc1	n	n	n	n	n	n
Cc1ccc(-c2cc(C(=O)N3CCN(C(=O)c4ccco4)CC3)no2)cc1	n	n	n	n	20055	n
O=C(/C=C/c1cc([N+](=O)[O-])ccc1OC(F)F)NCc1ccc(Cl)cc1	n	n	n	n	n	n
Nc1cc(=O)[nH]c(SCC(=O)Nc2ccc(F)c(Cl)c2)n1	n	n	n	n	21150	n
Cc1ccc(-n2nnnc2SCn2nnc3ccccc3c2=O)cc1	n	n	n	n	n	n
O=C(CCS(=O)(=O)c1ccc(Br)cc1)N1CCN(c2ccc(Cl)cc2)CC1	n	n	n	n	20319	n
Oc1c(C=C2N=c3ccccc3=N2)sc(=S)n1-c1ccc2ccccc2c1	n	n	n	n	n	n
COc1ccc(-c2cc(C(F)(F)F)nc(S(=O)(=O)CCCC(=O)Nc3cccnc3Cl)n2)cc1OC	n	n	n	n	n	n
Cc1cc2nc(C)n(CCCN)c2cc1C	n	n	n	n	22118	n
CCc1nnc(NC(=O)CSc2nnc(CNc3cccc(C)c3)n2-c2ccccc2)s1	n	n	n	n	n	n
CC(=O)c1cccc(S(=O)(=O)N2CCCC(c3nc(-c4ccc(C)o4)no3)C2)c1 (stereo unspecified)	n	n	n	u	17085	n
Cc1nnc(SCCn2c(N3CCC(C)CC3)nc3c2c(=O)[nH]c(=O)n3C)s1	n	n	n	n	n	n
C[C@]12C(=O)N(c3ccc(F)cc3)C(=O)N1[C@H]1c3ccccc3OC[C@@H]1[C@H]2c1ccccc1	93.8	n	n	n	n	n
CCCCCC(=O)N1C[C@H](O)[C@@H](n2cc(COC(=O)c3ccccc3)nn2)C[C@@H]1c1ccc(OC)cc1	x	n	n	n	n	n
COc1ccc(C2C(C(=O)Nc3cccnc3)=C(C)Nc3nc(-c4cccs4)nn32)cc1OC (stereo unspecified)	n	n	n	n	n	n
SMILES	PfHsp40 rescue	MazEF act	Anthrax LF prot	BoNT-A LC inh2	Bead autofluor	BoNT-F LC inh
O=c1c(-c2nnc(SCc3ccc(Cl)cc3)o2)cccn1Cc1ccccc1	n	n	n	n	22587	n
COc1ccc(-c2noc(-c3ccccc3C(=O)N3CCOCC3)n2)cc1	n	n	n	n	20897	n
COc1ccc(N2C(=O)NC(=O)/C(=C\c3cn(C)c4ccccc34)C2=O)cc1	n	290	n	n	n	n
COc1ccc(N2COC3c4cccc5cccc(c45)C32)cc1 (stereo unspecified)	n	n	n	n	20787	n
O=C(Nc1ccc2c(c1)OCCO2)c1cccc(S(=O)(=O)N2CCOCC2)c1	n	n	n	n	23080	n
CC(C)N(C(=O)CN1CCC(c2nc3ccccc3[nH]2)CC1)C(C)C	n	n	n	n	n	n
COc1ccc(S(=O)(=O)Nc2cccc(Cl)c2)cc1OC	n	n	n	n	20245	n
Cc1ccc(Cc2nnc(SCC(=O)Nc3ccccc3)n(N)c2=O)cc1	n	n	n	n	n	n
CN(C)c1ccc(S(=O)(=O)N2CCCCC2)cc1NC(=O)CN1C(=O)NC2(CCCC2)C1=O	n	n	n	n	n	u
COc1ccc(CCNC(=O)c2noc3c2CCCC3)cc1OC	n	n	n	n	21948	n
Cc1cc(C)c2nc(NNC(=O)c3ccc(S(=O)(=O)N4CC(C)CC(C)C4)cc3)sc2c1 (stereo unspecified)	u	n	n	n	n	n
COc1ccc(C(=O)Nc2n[nH]c(-c3ccncc3)n2)cc1	n	n	n	n	18001	n
N#Cc1ccc[n+](CC(=O)c2ccc(NC(=O)c3ccccc3)cc2)c1	n	n	n	n	n	n
COc1cccc(N(CC(=O)NC2CCCCC2)C(=O)CCC(=O)Nc2nc(C)cs2)c1	n	n	n	n	n	n
Cc1cc(=O)oc2cc(OCCCN3C(=O)c4ccccc4C3=O)ccc12	n	n	n	n	n	n
CCOC(=O)COc1ccc(S(=O)(=O)Nc2ccc(C)cc2)cc1	n	n	n	u	20911	n
Cc1cc(C(=O)NC2=NCCS2)cs1	n	n	n	u	22079	n
N/C(Cc1ccc(Cl)cc1Cl)=N\OC(=O)c1ccccc1F	156	n	n	n	n	n
Cc1ccc(C(=O)Nc2ccc(C(=O)O)cc2)cc1S(=O)(=O)NCc1ccccc1	n	n	n	n	n	n
COc1cc(C(C)=O)ccc1OC(=O)c1cc2cccc(OC)c2oc1=O	n	n	n	n	n	n
COC(=O)CN1C(=O)S/C(=C/c2ccc(N3CCCCC3)o2)C1=O	n	386.0	n	n	n	n
O=C(c1ccco1)N1CCN(C2CC(=O)N(c3ccc4c(c3)OCO4)C2=O)CC1 (stereo unspecified)	n	n	n	n	22383	n
CCCN(CCC)C(=O)CC(c1ccccc1)c1ccc(C)cc1O (stereo unspecified)	n	n	n	n	22025	n
COc1cc(N2CCCC2)c(OC)cc1/C=C(/C#N)c1cccc(F)c1	n	n	n	n	23531	48
CCN(CC)C(=O)CSc1nnc(CCNC(=O)OC(C)(C)C)o1	n	n	n	n	23519	n
SMILES	PfHsp40 rescue	MazEF act	Anthrax LF prot	BoNT-A LC inh2	Bead autofluor	BoNT-F LC inh
O=C(c1ccccc1)N1N=C(C(F)(F)F)CC1(O)c1ccc(F)cc1 (stereo unspecified)	n	n	n	n	n	n
C/C(=N/NC(=O)c1ccc(-c2ccccc2)cc1)c1cccc(O)c1	n	n	n	n	n	n
Cc1ccccc1C(=O)NCCc1nnc(SCC(=O)Nc2nc(-c3ccccc3)cs2)n1C	n	n	n	u	20936	n
N#Cc1nc(COc2ccc(F)cc2)oc1N1CCC(Cc2ccccc2)CC1	n	n	n	n	16803	n
Cc1c(Cl)cccc1NC(=O)CSc1nnc(CCNC(=O)OC(C)(C)C)o1	n	n	n	n	22523	n
CN(C(=O)CSc1nnc(-c2cccs2)n1C1CC1)C1CCS(=O)(=O)C1 (stereo unspecified)	n	n	n	n	n	n
O=S(=O)(c1ccc(F)cc1)N(CCO)CC(O)Cn1c2ccccc2c2ccccc21 (stereo unspecified)	n	n	n	n	16893	n
CCC(CC)C(=O)Nc1cccc(S(=O)(=O)c2cccc(NC(=O)C(CC)CC)c2)c1	n	n	n	n	16846	n
